PKA-R1A activ: activators of PKA-R1A complex; P00514+P68181; PKA-R1A dissociation, Cy5-IP20 fluorescence polarization; scaled: DMSO 0%, 113 µM cGMP 100%; activation, % at 11.4 µM; hit rate 0.083% among 340,000;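 active = percent activation above the mean of all tested compounds plus 3 SD, cut at about 19% in these data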;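 note: higher means more PKAc released from R1A so a rise in polarization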
PAFAH1B3 inh: PAFAH1B3 (human) inhibition; Q15102; recombinant PAFAH1B3, FP-rhodamine probe, fluorescence polarization; inhibition, % at 3.39 µM; hit rate 0.28% among 340,000; AID 492972;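 active = inhibition above the screen-wide average of all tested compounds plus 3 SD, cut at about 25% in these data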;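 note: 0% = enzyme with DMSO only and 100% = wells lacking PAFAH1B3 protein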
PAFAH2 inh: inhibitors of human PAFAH2. hit rate 0.99% among 340,000. Q99487. recombinant PAFAH2, FP-rhodamine activity probe, fluorescence polarization. inhibition, % at 3.39 µM;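 active = inhibition above the mean over all tested compounds plus 3 SD, cut at about 30% in these data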;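 note: inhibitors block probe labeling of enzyme so polarization drops; 0% = enzyme with DMSO and 100% = wells lacking PAFAH2 protein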
PKA-R2B act: activates the human PKA-R2B holoenzyme complex; activation, % at 11.4 µM; hit rate 0.079% among 340,000; P22694+P31323; PKA-R2B holoenzyme dissociation, Cy5-IP20 fluorescence polarization; R2B truncated from residue 108, S112A mutant; 0% DMSO only, 100% 113 µM cGMP;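 active = activation above a cutoff set at the mean over all compounds plus 3 SD, cut at about 18% in these data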;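 note: higher means more holoenzyme dissociation and a rise in polarization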
Target sequence (P31323 whole entry, looked up, other chains not shown, the tested form may be a part): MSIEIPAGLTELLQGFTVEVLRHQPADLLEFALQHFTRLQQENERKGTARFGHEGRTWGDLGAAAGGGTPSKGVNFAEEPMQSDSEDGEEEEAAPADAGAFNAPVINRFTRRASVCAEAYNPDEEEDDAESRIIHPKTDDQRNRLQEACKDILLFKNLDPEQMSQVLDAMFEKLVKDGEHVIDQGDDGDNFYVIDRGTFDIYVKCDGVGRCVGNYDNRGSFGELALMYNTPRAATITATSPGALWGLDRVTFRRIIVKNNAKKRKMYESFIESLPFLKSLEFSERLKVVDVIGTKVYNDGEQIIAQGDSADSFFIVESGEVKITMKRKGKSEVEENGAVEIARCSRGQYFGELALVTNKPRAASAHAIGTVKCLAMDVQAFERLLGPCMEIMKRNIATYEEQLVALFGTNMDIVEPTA
pPAFAH inh: pPAFAH (human) enzyme inhibition | Q13093 | recombinant pPAFAH, FP-rhodamine probe fluorescence polarization | inhibition, % at 3.39 µM | hit rate 1.5% among 330,000;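 active = inhibition above the mean inhibition across the screen plus 3 SD, cut at about 25% in these data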;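 note: inhibitors block binding of the rhodamine activity-based probe so polarization drops; 0% = enzyme with DMSO and 100% = wells lacking pPAFAH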
PAFAH1B2 inh: blocks human PAF acetylhydrolase 1b catalytic subunit 2 | P68402 | inhibition, % at 3.39 µM | recombinant PAFAH1B2, FP-rhodamine activity probe, fluorescence polarization | AID 492953 | hit rate 1.2% among 340,000;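 active = inhibition above the mean of all tested compounds plus 3 SD, cut at about 24% in these data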;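 note: 0% = enzyme with DMSO and 100% = wells lacking PAFAH1B2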
An asterisk follows results filed as active; . = no result shown. Most compounds without a hit are left out; they make up all but 2.6% or so of the library.

SMILES	PKA-R1A activ	PAFAH1B3 inh	PAFAH2 inh	PKA-R2B act	pPAFAH inh	PAFAH1B2 inh
C=CCOc1ccccc1CN1CCC(Oc2ccc(C(=O)N3CCCCC3)cc2)CC1	1	5	5	5	4	1
CCOC(=O)c1sc(NC(=O)Nc2ccc(Cl)cc2)cc1C	-8	20	2	-9	26*	8
COc1ccc(NC(=O)c2cc(C)cc(C)c2)cc1S(=O)(=O)N1CCCCC1	-17	3	-1	-3	1	2
O=C1CSC(=S)N1/N=C/c1cc(Br)ccc1O	.	.	.	.	17	.
CCCc1cc(=O)[nH]c(SCC(=O)Nc2cc(S(=O)(=O)N3CCCCC3)ccc2C)n1	0	15	-2	-1	4	24*
O=C(NNC(=O)C12CC3CC(CC(C3)C1)C2)c1cnccn1	0	2	10	1	0	1
Oc1c(Br)cc(Br)cc1/C=N/Nc1ccc(Cl)nn1	-2	7	29	-4	4	9
Cc1cccc2cc(/C=N/Nc3ccc(C(=O)O)cc3)c(Cl)nc12	-2	15	26	3	28*	11
CCN(CC)c1ccc(/C=C2\C(=O)c3ccc(C(=O)O)cc3C2=O)cc1	-1	-20	20	0	28*	1
CC(C)=CCc1cc(-c2oc3cc(O)cc(O)c3c(=O)c2O)ccc1O	-5	26*	-8	-2	34*	13
COC(=O)c1sc(-c2ccc(C(C)(C)C)cc2)cc1NC(=O)c1ccccc1C(=O)O	-11	-5	-17	6	5	8
O=C(C1CCCN1C(=O)c1cccs1)N1CCN(S(=O)(=O)c2ccc(F)cc2)CC1 (stereo not drawn)	-15	11	-3	7	2	29*
O=C(c1ccc(Oc2cc(Cl)cc(Cl)c2)o1)N1CCCCC1	6	4	12	9	32*	4
O=C1CCC[C@@H]2Cc3nc4cc5c(cc4cc3[C@@H]3CCN1[C@H]23)OCO5	9	-3	4	-1	.	9
CC(C)Cn1nc(C(=O)NCc2ccccc2CN2CCCC2)c2ccccc2c1=O	1	5	-2	-4	-11	-4
COc1ccc(C(NC(=O)/C=C/c2ccco2)c2ccc(OC)cc2)cc1	2	0	4	-8	27*	0
Cc1ccc(Nc2ccc(C(=O)O)cc2N)cc1	.	.	.	.	28*	.
O=C(NN=C1CCCC1)c1cc(Br)ccc1O	-8	1	5	7	30*	2
Cc1nnc(NC(=O)C23CC4CC(C)(CC(C)(C4)C2)C3)s1	-7	1	-1	-16	0	26*
CC1=C(C(=O)OCc2ccccc2)C(c2ccc(C(C)(C)C)cc2)NC(=O)N1CCCCCC(=O)O (stereo not drawn)	-4	4	12	-3	25*	2
O=C(CSc1nnc(-c2ccccc2)n1-c1ccccc1)c1ccc[nH]1	-4	4	-2	0	8	13
CC(=O)Nc1ccc(NC(=O)C(C)OC(=O)c2ccc3ccccc3n2)cc1 (stereo not drawn)	-1	6	2	-3	6	2
CCOC(=O)c1c(-c2ccccc2)oc2ccc(OCC(=O)NNC(=O)CCC(=O)O)cc12	1	4	-3	-14	.	3
O=C(COC(=O)C12CC3CC(CC(C3)C1)C2)NNC(=O)c1ccccc1	4	6	3	2	1	40*
COc1ccc2cc(C(c3nnnn3C(C)(C)C)N3CCc4ccccc4C3)c(=O)[nH]c2c1 (stereo not drawn)	.	.	.	.	34*	.
SMILES	PKA-R1A activ	PAFAH1B3 inh	PAFAH2 inh	PKA-R2B act	pPAFAH inh	PAFAH1B2 inh
CC(C)N(C(=S)NCc1ccccc1)c1ccccc1	3	7	4	2	-5	29*
O=C(CCN1C(=O)C2C3C=CC(C3)C2C1=O)N1CCCCC1 (stereo not drawn)	-2	4	0	-1	2	0
CCS(=O)(=O)c1ccc(O)c(NC(=O)/C=C/c2ccc(Cl)cc2)c1	-9	4	66*	4	28*	-4
CCOC(=O)C(CC(=O)O)=C(c1ccccc1)c1ccccc1	-2	8	5	-12	2	32*
CC(C)(C)NC(=O)NC(=O)CSc1ccc(S(=O)(=O)N2CCCCC2)cn1	-15	2	9	-8	0	27*
O=c1nc(Nc2cccc(Cl)c2)oc2cc(Cl)oc(=O)c12	-6	-4	-18	-9	7	-10
Cc1cc(NS(=O)(=O)c2ccccc2)ccc1NS(=O)(=O)c1ccccc1	-10	5	12	2	.	28*
CSCCC(NS(=O)(=O)c1ccc(Cl)cc1)C(=O)OCc1c(Cl)cccc1Cl (stereo not drawn)	-13	-4	-3	-2	9	27*
CCOC(=O)C1CCN(C(=O)CCN2C(=O)C3C4C=CC(C4)C3C2=O)CC1 (stereo not drawn)	-5	-3	5	0	29*	-2
Cc1ccc(NS(=O)(=O)c2ccc(OCC(=O)NCc3cccnc3)cc2)cc1	1	5	-4	1	26*	2
COc1cccc(C(=O)CN2CCN(S(=O)(=O)c3ccc(Br)cc3)CC2)c1	-1	-1	-2	-8	5	29*
CCOC(=O)c1[nH]ncc1CN1CCc2ccc(NC(=O)C3CCCO3)cc2C1 (stereo not drawn)	2	3	5	3	2	-2
CN(C)c1ccc(C(=O)c2ccc(O)cc2O)cc1	1	3	1	3	-1	4
CC(C)c1ccc(NC2CCCN(C(=O)c3n[nH]c4c3CCC4)C2)cc1 (stereo not drawn)	0	2	3	4	3	27*
CCN(CC(=O)Nc1c(F)cccc1F)C(=O)c1cc2c(cc1Cl)N1CCCCCC1=NS2(=O)=O	0	6	-6	7	-3	0
O=C(CN(Cc1ccco1)C(=O)CNS(=O)(=O)c1ccc(Cl)cc1)NCc1ccc(F)cc1	7	2	22	-3	10	26*
COCCC(=O)N1CCC(Oc2ccc(C(=O)N3CCCCC3CCO)cc2)CC1 (stereo not drawn)	7	12	0	-3	1	2
O=C(Nc1nccs1)C1CC=CCC1 (stereo not drawn)	-8	2	-7	7	9	1
Oc1c(Cl)cc(Cl)c2cccnc12	1	5	-2	-10	.	2
COc1cc(C)c(C(=O)Oc2cc(C)c(C(=O)O)c(O)c2C)c(O)c1C	-4	6	-5	6	22	5
CN1C(=O)/C(=C/c2ccc(-c3ccccc3[N+](=O)[O-])o2)SC1=Nc1ccc(Cl)c(C(=O)O)c1	-9	23	31*	3	29*	16
